LDHA block = blocks human lactate dehydrogenase A; activity change, % (values are at about 110 or 230 µM); AID 1347041; P00338; purified LDHA, NADH/diaphorase-resazurin fluorescence; stronger effect = lower value; actives 0.15% (n = 480,000); in the data active = activity change below about -30%; inconclusive = mostly about -25% to -30%
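Remaining NADH was detected by diaphorase (0.133 mg/mL) converting 37 µM resazurin to fluorescent resorufin, read at 0 and 20 minutes. The preceding 5-minute room-temperature reaction used 2 nM LDHA, 0.2 mM sodium pyruvate and 0.06 mM NADH at pH 7.4.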
RORg inh = ROR gamma (mouse) transcription inhibition; Drosophila S2 Gal4-RORgamma UAS-luciferase reporter, 20 h; Potency, µM (top dose mostly 53.6 µM), usual class: inhibitors; actives 5.4% (n = 310,000); AID 2551; note: nearly all actives have a fitted effect of over 60% in size
Target sequence (P51450 whole entry, looked up, the tested form may be a part): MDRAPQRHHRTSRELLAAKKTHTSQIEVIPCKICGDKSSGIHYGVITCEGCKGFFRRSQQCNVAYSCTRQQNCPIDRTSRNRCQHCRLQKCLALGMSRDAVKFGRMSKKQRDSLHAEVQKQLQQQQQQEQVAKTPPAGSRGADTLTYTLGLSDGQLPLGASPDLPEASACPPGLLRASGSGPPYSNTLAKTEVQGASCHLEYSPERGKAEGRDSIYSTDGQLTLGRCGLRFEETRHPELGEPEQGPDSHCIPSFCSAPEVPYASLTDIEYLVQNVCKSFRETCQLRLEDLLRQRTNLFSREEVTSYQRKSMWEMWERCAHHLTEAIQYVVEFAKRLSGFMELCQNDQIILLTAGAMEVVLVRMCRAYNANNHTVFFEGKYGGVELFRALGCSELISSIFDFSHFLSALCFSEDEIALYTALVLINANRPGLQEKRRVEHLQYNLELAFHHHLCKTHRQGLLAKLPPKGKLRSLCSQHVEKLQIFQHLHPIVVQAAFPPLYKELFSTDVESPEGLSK
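ROR gamma transcriptional activity was tracked as Gal4-UAS luciferase output in stably transfected Drosophila Schneider cells, with compound added 1 hr before 700 uM copper sulfate induction and a 20 hr ambient-temperature incubation.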
TDP1 cell noCPT = qHTS for Inhibitors of human tyrosyl-DNA phosphodiesterase 1 (TDP1): qHTS in cells in absence of CPT; DT40 Tdp1-/- hTDP1 cells, no CPT, ATP luminescence, 48 h; Potency, µM (top dose mostly 46.2 µM), usual class: inhibitors; actives 15% (n = 420,000); note: nearly all actives have a fitted effect of over 55% in size
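Chicken DT40 Tdp1-/- cells stably complemented with human TDP1 were seeded at 400 cells/well with DMSO in place of 20 nM camptothecin. After compound pinning, cells grew at least 48 hr at 37 °C; viability read by CellTiter-Glo luminescence.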
IL1B secr inh = blocks inflammasome-driven IL-1 beta release. THP-1 LPS/ATP IL-1B secretion, AlphaLISA, 16 h; stronger effect = lower value. activity change, % at 57.5 µM. actives 4.7% (n = 360,000); in the data active = activity change below about -50%; inconclusive = mostly about -30% to -49%
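THP-1 cells pretreated 1 hr with compounds (up to 57.5 uM final), then stimulated with LPS (250 ng/mL final) plus ATP (1.25 mM final); secreted IL-1B measured by AlphaLISA after 16 hr, decreased signal indicating inhibition.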
VP16 counter = Gal4-VP16 reporter inhibition counter-screen; actives 3.5% (n = 310,000); Potency, µM (highest dose often 53.6 µM), hits mostly inhibitors; Drosophila S2 Gal4-VP16 UAS-luciferase, luminescence, 20 h;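 note: Gal4-VP16 expression switched on by copper sulfate through the metallothionein promoter; nearly all actives have a fitted effect of over 50% in size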
DT40 TDP1 CPT = growth inhibition of DT40 Tdp1-/-;hTDP1 cells with camptothecin (screen for TDP1 inhibitors) | chicken DT40 Tdp1-/-;hTDP1 cells + 20 nM CPT, ATP luminescence, 48 h | actives 12% (n = 420,000) | Potency, µM (titrated, usually from 46.2 µM), actives largely listed as inhibitors | AID 686979; note: nearly all actives have a fitted effect of over 55% in size
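Chicken DT40 Tdp1-/- cells complemented with human TDP1, 400 cells/well, exposed to compounds plus 20 nM camptothecin for at least 48 h at 37 C; viability read as ATP content by CellTiter-Glo luminescence.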
Hits are given with their value; – = inactive; ? = inconclusive; · = no result given; [ ] = remark or other dose. This is a sample that favours compounds with a hit; in the whole collection about 18% have one here. Unless noted, calls come from the whole dose curve; as a rule, active = well fitted curve in the direction sought with a large enough effect; inconclusive = small, poorly fitted or top-dose-only effect, or another doubt; inactive = no such curve, though single readings can be large; an effect the other way counts as inactive or inconclusive.

SMILES	LDHA block	RORg inh	TDP1 cell noCPT	IL1B secr inh	VP16 counter	DT40 TDP1 CPT
CN(C)CCNc1oc(-c2ccc(S(=O)(=O)N(C)C)cc2)nc1C#N	–	·	·	·	·	·
N#C/C(=C\c1ccc(OC(=O)C2CC2)cc1)C(=O)Nc1cccc(C(F)(F)F)c1	–	·	·	·	·	·
O=C(CC12CC3CC(CC(C3)C1)C2)NCC(c1ccc(F)cc1)N1CCOCC1 (configuration not stated)	–	–	?	–	–	26µM
CC(=Nc1ccc(C)cc1)c1sc2ccccc2c1O	–	?	–	–	?	–
O=C(NCCC(=O)N1CCN(c2cccc(Cl)c2)CC1)c1ccc(Br)cc1	–	·	?	-55	·	?
CC1=CC(C)(C)Nc2ccc(Cc3ccc4c(c3)C(C)=CC(C)(C)N4)cc21	–	–	20.6µM	–	–	20.6µM
COc1ccc(CNC(=O)[C@H](C)[C@@H]2C[C@@]2(C)[C@@H](NC(=O)OCc2ccccc2)c2ccccc2)cc1OC	–	?	12µM	–	–	15µM
O=C1CC2(CCN(C(=O)c3ccc(F)c(F)c3)CC2)Oc2ccccc21	–	·	?	–	·	29µM
CCc1[nH]c(C(=O)N(CC)CCC(F)(F)F)c(C)c1C(=O)OC	–	·	·	·	·	·
O=C(N/N=C/c1c[nH]c2ccccc12)C1CC1c1ccccc1 (configuration not stated)	–	?	21µM	–	?	12µM
COc1cccc(OC)c1C(=O)Oc1ccc2c(c1)O/C(=C\c1ccc(C(C)(C)C)cc1)C2=O	–	·	·	·	·	·
COc1ccc(/C=C2\N=C(c3ccccc3Cl)NC2=O)cc1	–	–	0.82µM	?	–	5.8µM
Cc1ccc(NC(=O)Cn2cc(S(=O)(=O)Cc3cccc(Cl)c3)c3ccccc32)cc1C	–	·	?	·	·	?
OCC1(Cc2ccccc2)CCCN(Cc2ccc(-c3ccco3)cc2)C1 (configuration not stated)	–	–	23.1µM	-84.0	–	?
CCc1c(C)[nH]n(-c2nc(-c3cccc([N+](=O)[O-])c3)cs2)c1=O	–	10µM	?	–	?	?
COC(=O)[C@]1(C)CCC[C@@]2(C)C3CC[C@@]4(C)C[C@]3(CCC21)CC(=O)N4Cc1ccc(OC)cc1 (some centres not stated)	–	·	6.51µM	?	·	11.6µM
CC(=O)NNc1nc2ccccc2s1	–	–	–	–	–	–
CCOc1ccccc1Oc1c(C(F)(F)F)oc2cc(OC(=O)C(C)C)ccc2c1=O	–	·	·	·	·	·
N#Cc1ccc(OCC(O)Cn2cnc3ccc(Br)cc3c2=O)cc1 (configuration not stated)	–	·	·	·	·	·
COC(=O)c1ccc(C2NC(=S)NC3=C2CCc2ccccc23)cc1 (configuration not stated)	–	·	·	·	·	·
CC(CNC(=O)c1nn(C)c(=O)c2ccccc12)c1ccccc1 (configuration not stated)	–	·	·	·	·	·
COc1ccc(N2CCC(CNC(=O)Nc3ccccc3)C2)cc1 (configuration not stated)	–	–	?	–	–	–
CCOc1ccccc1NC(=O)Cn1nnc2sc3c(c2c1=O)CCC(C(C)(C)C)C3 (configuration not stated)	–	·	5.2µM	·	·	15µM
O=C(CNc1ccccc1Cl)c1ccc(Br)cc1	–	–[1.91 µM]	?	-77	?	?
COc1ccc(C(=O)NNC(=S)NC(=O)c2ccc(Cl)cc2)cc1	–	·	23.1µM	–	·	?
COC(=O)Cc1c(C)c2ccc(OCC(=O)N3CCCC3)c(C)c2oc1=O	–	–	–	–	–	?
CC1CCN(Cc2c(C(=O)N/N=C/c3ccc(C(C)(C)C)cc3)nnn2-c2nonc2N)CC1	–	–	13µM	–	–	13µM
Cc1cc(-c2csc(Nc3ccc(O)cc3)n2)ccc1F	–	·	·	·	·	·

Screens: PubChem, National Center for Advancing Translational Sciences (NCATS)
